Values joined by “and” are separate entries in the source; they are usually repeats but may differ in a detail not shown here. Equal values may be shown once. Results filed as inconclusive are left out. Where a structure was tested more than once in an assay, its records may differ in their call. Active and inactive are the calls of the source. Calls come from the whole dose curve.
Tested on: thyroid hormone receptor (rat, GH3 cells)
Assay: qHTS assay to identify small molecule agonists of the thyroid receptor (TR) signaling pathway (AID 743066)
Settings: GH3.TRE-Luc cells, TR agonist luciferase, 24 h; series mostly up to 83.9 µM; activation: at the top concentration
% is set by controls: 0 for no effect and ±100 for the full control effect; potency is the fitted concentration of half-maximal effect.

SMILES	activation	Potency
CC1(C)CCC(Cc2ccc(Cl)cc2)C1(O)Cn1cncn1 (stereo not given)	-8.73% (inactive)	
CCOP(=O)(OCC)SCCSCC	1.31% (inactive)	
CCC(COC(=O)c1cc(OC)c(OC)c(OC)c1)(c1ccccc1)N(C)C (stereo not given)	-2.82% (inactive)	
O=C1C(=O)c2cccc3cccc1c23	-1.89% (inactive)	
Clc1cc(C(Cl)(Cl)Cl)cnc1Cl	1.06% (inactive)	
CCOP(=O)(OCC)O/C(=C/Cl)c1ccc(Cl)cc1Cl		inactive
BrCCCCBr	0.271% (inactive)	
CC(O)(CS(=O)(=O)c1ccc(F)cc1)C(=O)Nc1ccc(C#N)c(C(F)(F)F)c1 (stereo not given)		inactive
COc1c(C(C)(C)C)cc([N+](=O)[O-])c(C)c1[N+](=O)[O-]	-2.79% (inactive)	
Clc1ccc(C2(Cn3cncn3)CC(Br)CO2)c(Cl)c1 (stereo not given)	-5.27% (inactive)	
O=C(NCc1cccnc1)Nc1ccc([N+](=O)[O-])cc1	-9.13% (inactive)	
CCn1cc[n+](C)c1		inactive and 49.2 µM (active)
CCOP(=S)(Oc1ccc([N+](=O)[O-])cc1)c1ccccc1 (stereo not given)	0.125% (inactive)	
Cl/C=C\C[N+]12CN3CN(CN(C3)C1)C2	0.944% (inactive)	
Cc1c(F)c(F)c(COC(=O)C2C(/C=C(\Cl)C(F)(F)F)C2(C)C)c(F)c1F (stereo not given)	0.59% (inactive)	
O=C(OC1CCCCC1)c1ccccc1C(=O)OC1CCCCC1	-9.37% [at 95.2 µM] (inactive)	
COP(=O)(OC)O/C(=C/Cl)c1cc(Cl)c(Cl)cc1Cl	-5.17% [at 95.2 µM] (inactive)	
O=C(O)C(F)(F)C(F)(F)C(F)(F)C(F)(F)C(F)(F)C(F)(F)C(F)(F)C(F)(F)C(F)(F)F	2.95% (inactive)	
C(=NC1CCCCC1)=NC1CCCCC1		inactive
COc1nn(CSP(=S)(OC)OC)c(=O)s1	8.16% (inactive)	

Reference: PubChem BioAssay (Tox21)
